The campaign covered roughly 39,000 compounds. About 500 (1.3%) were called active. This is one part of a sample in which actives are shown more often than they occur.

The experiment relates to S. aureus RN4220. The experiment in a line: growth inhibition call (relative growth <= 0.2). The conditions noted are these: 50 µM.
On to `CCC[C@@H]1C[C@@H](C(=O)N[C@@H]([C@H]2O[C@H](SC)[C@H](OP(=O)(O)O)[C@@H](O)[C@H]2O)[C@H](C)Cl)N(C)C1`, for which the growth inhibition call is “inactive”.

As to `C[C@H](CO)N1C[C@H](C)[C@@H](CN(C)C(=O)c2ccccc2)OCCCC[C@H](C)Oc2ccc(NC(=O)Nc3ccc4c(c3)OCO4)cc2C1=O`, the growth inhibition call was “inactive”.

For the compound `Cc1cc(C(=O)Nc2cccc3c2O[C@H](CN(C)C(=O)NC(C)C)[C@@H](C)CN([C@H](C)CO)C3=O)n(C)n1`, the growth inhibition call was “inactive”.

For `C[C@H]1CCCCO[C@@H](CN(C)Cc2ccc3c(c2)OCO3)[C@@H](C)CN([C@@H](C)CO)C(=O)c2cc(NC(=O)CCC(F)(F)F)ccc2O1`, the growth inhibition call was “inactive”.

In the case of `Cc1noc(C)c1NC(=O)Nc1ccc2c(c1)C(=O)N([C@@H](C)CO)C[C@H](C)[C@H](CN(C)C(=O)NC1CCCCC1)OCCCC[C@@H](C)O2`, the growth inhibition call was “inactive”.

Turning to `Cc1ccc(S(=O)(=O)N(C)C[C@@H]2OCCCC[C@@H](C)Oc3ccc(NC(=O)Nc4cccc5ccccc45)cc3C(=O)N([C@@H](C)CO)C[C@@H]2C)cc1`, the growth inhibition call was “inactive”.

In the case of `Cc1noc(C)c1S(=O)(=O)Nc1cccc2c1O[C@@H](CN(C)Cc1ccc(C(=O)O)cc1)[C@@H](C)CN([C@H](C)CO)C2=O`, the growth inhibition call was “inactive”.

Regarding `C=CC1=C(C(=O)O)N2C(=O)C(NC(=O)C(=NO)c3csc(N)n3)C2SC1` (stereo not given), the growth inhibition call is “active”.

Consider `O=C(C[C@@H]1CC[C@@H]2[C@H](COC[C@@H](O)CN2C(=O)Nc2ccc(Cl)c(Cl)c2)O1)NCc1ccncc1`, for which the growth inhibition call is “active”.

Take `Nc1ccc(-n2cc(CCC(=O)NO)nn2)cc1`: the growth inhibition call is “inactive”.

Consider `Cn1cnc(CCNC(=O)C[C@@H]2CC[C@@H]3[C@H](COC[C@H](O)CN3C(=O)Nc3ccc(C(F)(F)F)cc3)O2)c1`, for which the growth inhibition call is “active”.

On to `Cc1noc(C)c1S(=O)(=O)Nc1ccc2c(c1)C(=O)N([C@H](C)CO)C[C@H](C)[C@H](CN(C)S(=O)(=O)c1c(C)noc1C)O2`, for which the growth inhibition call is “inactive”.

For the compound `CCn1cc(C(=O)N2CCN(C)CC2)c(=O)c2cc(S(=O)(=O)N(C)C)ccc21`, the growth inhibition call was “inactive”.

Regarding `C[C@H]1CN([C@@H](C)CO)C(=O)Cc2cc(NS(C)(=O)=O)ccc2O[C@H]1CN(C)S(=O)(=O)c1ccccc1`, the growth inhibition call was “inactive”.

For `COCC(=O)Nc1ccc2c(c1)C(=O)N(C)C[C@@H](OC)[C@H](C)CN(Cc1ccccc1OC)[C@@H](C)CO2`, the growth inhibition call is “inactive”.

Take `C[C@@H]1CN([C@H](C)CO)C(=O)CCCn2nncc2CO[C@@H]1CN(C)C(=O)Nc1cccc(C(F)(F)F)c1`: the growth inhibition call is “active”.

`CC(C)NC(=O)N(C)C[C@H]1Oc2ccc(NC(=O)NC3CCCCC3)cc2CC(=O)N([C@H](C)CO)C[C@H]1C`: the growth inhibition call was “inactive”.

For the compound `C[C@@H]1CN([C@H](C)CO)C(=O)c2cccc(NC(=O)Nc3ccc(C(F)(F)F)cc3)c2O[C@@H]1CN(C)C(=O)Nc1cccc2ccccc12`, the growth inhibition call is “inactive”.

Turning to `COc1ccc(C2=N[C@@H](c3ccc(Cl)cc3)[C@@H](c3ccc(Cl)cc3)N2C(=O)N2CCNC(=O)C2)c(OC(C)C)c1`, the growth inhibition call is “active”.

Regarding `N[C@@]1(C(=O)O)CO[C@H]2[C@H](C(=O)O)[C@H]21`, the growth inhibition call was “inactive”.

For `Clc1ccc(C(c2ccc(Cl)cc2)[n+]2ccn(C[C@@H](OCc3ccc(Cl)cc3Cl)c3ccc(Cl)cc3Cl)c2)cc1`, the growth inhibition call was “inactive”.

On to `C[C@H]1CN([C@@H](C)CO)C(=O)c2cccc(NS(=O)(=O)c3ccc(F)cc3)c2O[C@H]1CN(C)Cc1ccc(Cl)c(Cl)c1`, for which the growth inhibition call was “inactive”.

As to `CC(C)C#Cc1cnc2c(c1)C(=O)N([C@@H](C)CO)C[C@@H](C)[C@H](CN(C)C(=O)c1ccc3c(c1)OCO3)O2`, the growth inhibition call is “inactive”.

Consider `Cc1noc(C)c1NC(=O)Nc1ccc2c(c1)C(=O)N([C@H](C)CO)C[C@@H](C)[C@@H](CN(C)C(=O)Nc1ccc(C(F)(F)F)cc1)O2`, for which the growth inhibition call was “inactive”.

Regarding `C[C@@H]1CN([C@H](C)CO)C(=O)c2cccc(NC(=O)Nc3ccc(C(F)(F)F)cc3)c2O[C@H]1CN(C)CC1CCCCC1`, the growth inhibition call was “inactive”.

Turning to `O=c1[nH]c2ccsc2c(=O)n1CCO`, the growth inhibition call was “inactive”.

`COc1cccc(OC)c1C(=O)NCCCO`: the growth inhibition call is “inactive”.

For the compound `O=C(O)[C@@H]1CCCCN1`, the growth inhibition call is “inactive”.

As for `C[C@@H]1CN([C@@H](C)CO)C(=O)c2ccccc2-c2ccccc2CO[C@@H]1CN(C)Cc1ccccc1C(F)(F)F`, the growth inhibition call was “inactive”.

With `CCn1cc(C(=O)O)c(=O)c2cnc(N3CCNCC3)nc21`, the growth inhibition call was “inactive”.

For `C[C@@H]1CCCCO[C@@H](CN(C)S(=O)(=O)c2ccc(Cl)cc2)[C@H](C)CN([C@H](C)CO)C(=O)c2cc(NS(=O)(=O)c3ccccc3)ccc2O1`, the growth inhibition call was “inactive”.

On to `CN[C@H]1CN(c2ccc3c(=O)c(C(=O)O)cn(-c4nccs4)c3n2)C[C@@H]1OC`, for which the growth inhibition call is “inactive”.

For `Cc1noc(C)c1NC(=O)N(C)C[C@H]1Oc2ccc(NC(=O)NC(C)C)cc2CC(=O)N([C@H](C)CO)C[C@@H]1C`, the growth inhibition call is “inactive”.

Turning to `O=C(C[C@H]1CC[C@@H]2[C@H](COC[C@@H](O)CN2C(=O)Nc2ccc(Cl)cc2)O1)NCCc1ccncc1`, the growth inhibition call is “inactive”.

On to `Clc1ccc(C(Cn2ccnc2)OCc2c(Cl)cccc2Cl)c(Cl)c1.O=[N+]([O-])O` (stereo not given), for which the growth inhibition call is “inactive”.

On to `NC(=O)c1cc[n+](CC2=C(C(=O)O)N3C(=O)[C@@H](NC(=O)Cc4cccs4)[C@H]3SC2)cc1`, for which the growth inhibition call is “active”.

In the case of `COc1ccc(-c2ccc3cc(C(=O)O)ccc3c2)cc1C12CC3CC(CC(C3)C1)C2`, the growth inhibition call is “inactive”.

Regarding `COc1ccc(NC(=O)Nc2cccc3c2O[C@@H](CN(C)C(=O)Nc2ccc(C(F)(F)F)cc2)[C@@H](C)CN([C@@H](C)CO)C3=O)cc1`, the growth inhibition call is “inactive”.

As for `Nc1ncnc2c1ncn2[C@H]1O[C@@H](CO)[C@H](O)[C@@H]1O`, the growth inhibition call is “inactive”.

In the case of `Cn1sccc1=O`, the growth inhibition call is “inactive”.

As for `COc1ccc(S(=O)(=O)Nc2ccc3c(c2)C(=O)N([C@H](C)CO)C[C@@H](C)[C@@H](CN(C)C(=O)C2CCCCC2)OCCCC[C@@H](C)O3)cc1`, the growth inhibition call is “inactive”.

Take `C=CCc1ccc(O[C@@H]2O[C@H](CO[C@@H]3O[C@@H](C)[C@H](O)[C@@H](O)[C@H]3O)[C@@H](O)[C@H](O)[C@H]2O)c(O)c1`: the growth inhibition call is “inactive”.

`CC(C)NC(=O)Nc1ccc2c(c1)C(=O)N([C@H](C)CO)C[C@@H](C)[C@@H](CN(C)C(=O)Nc1ccc(C(F)(F)F)cc1)OCCCC[C@@H](C)O2`: the growth inhibition call was “inactive”.

As to `C[C@H]1CN([C@@H](C)CO)C(=O)c2cc(NC(=O)Nc3ccc(C(F)(F)F)cc3)ccc2O[C@@H]1CN(C)Cc1ccccc1`, the growth inhibition call is “inactive”.

Take `CC(C)NC(=O)Nc1ccc2c(c1)C(=O)N([C@H](C)CO)C[C@H](C)[C@@H](CN(C)C(=O)Nc1ccc(F)cc1)OCCCC[C@H](C)O2`: the growth inhibition call was “inactive”.

Regarding `COc1ccc(S(=O)(=O)Nc2cccc3c2O[C@@H](CN(C)C(=O)NC(C)C)[C@@H](C)CN([C@@H](C)CO)C3=O)cc1`, the growth inhibition call is “inactive”.

Take `O=C(C[C@@H]1CC[C@@H]2[C@H](COC[C@H](O)CN2C(=O)Nc2cccc(Cl)c2)O1)NCCCN1CCOCC1`: the growth inhibition call is “active”.

In the case of `NC[C@H]1O[C@H](O[C@@H]2[C@H](O)[C@@H](O[C@H]3O[C@H](CO)[C@@H](O)[C@H](N)[C@H]3O)[C@H](N)C[C@@H]2N)[C@H](O)[C@@H](O)[C@@H]1O`, the growth inhibition call is “inactive”.

Regarding `Cn1c(=O)c2cn3ncccc3c2n(C)c1=O`, the growth inhibition call is “inactive”.

For the compound `CS(=O)(=O)NCc1cnc2n1CCN(C(=O)[C@H]1CCOC1)CC2`, the growth inhibition call is “inactive”.

Turning to `C#CCn1c(=O)c2c(OC)ccnc2n(C)c1=O`, the growth inhibition call was “inactive”.

As for `COc1ccc(S(=O)(=O)Nc2ccc3c(c2)C(=O)N([C@H](C)CO)C[C@H](C)[C@@H](CN(C)Cc2ccc(C(=O)O)cc2)OCCCC[C@@H](C)O3)cc1`, the growth inhibition call was “inactive”.

Regarding `COCCOC(=O)N1C(=O)[C@@]2(c3cc(C#Cc4ccc(OC)cc4)ccc31)[C@H](C(=O)N1CCN(c3ncccn3)CC1)[C@H]1C(=O)O[C@H](c3ccccc3)[C@H](c3ccccc3)N1[C@@H]2c1ccc(OCCO)cc1`, the growth inhibition call was “inactive”.

For the compound `C[C@H](CO)N1C[C@H](C)[C@H](CN(C)Cc2ccc(Cl)c(Cl)c2)Oc2ccc(NC(=O)Cn3cnnn3)cc2CC1=O`, the growth inhibition call is “inactive”.

For `COc1ccc(NC(=O)N(C)C[C@@H]2OCCCC[C@H](C)Oc3ccc(NC(=O)c4ccccc4)cc3C(=O)N([C@@H](C)CO)C[C@@H]2C)cc1`, the growth inhibition call was “inactive”.

Take `C[C@H]1CN([C@@H](C)CO)C(=O)c2cc(Br)cnc2O[C@H]1CN(C)S(=O)(=O)c1ccccc1F`: the growth inhibition call is “inactive”.

As to `C[C@@H]1CCCCO[C@H](CN(C)C(=O)Nc2ccc(C(F)(F)F)cc2)[C@H](C)CN([C@H](C)CO)C(=O)c2cc(NS(=O)(=O)c3cn(C)cn3)ccc2O1`, the growth inhibition call was “inactive”.

As for `C[C@H](CO)N1C[C@H](C)[C@H](CN(C)Cc2ccccc2)Oc2ccc(NC(=O)CCN3CCOCC3)cc2CC1=O`, the growth inhibition call was “inactive”.

Consider `O=C(C[C@@H]1CC[C@H]2[C@@H](COC[C@@H](O)CN2S(=O)(=O)c2ccc(Cl)cc2)O1)N1CCc2ccccc2C1`, for which the growth inhibition call is “inactive”.

As for `Cc1ccc(CN2CCN(CCO)CC2)o1`, the growth inhibition call is “inactive”.

`Cn1c(=O)c2cc(S(=O)(=O)NCCC(=O)NC3CCCC3)ccc2n(C)c1=O`: the growth inhibition call was “inactive”.

As for `O=c1c2ccccc2oc2ccccc12`, the growth inhibition call was “inactive”.

Take `COc1cccc(C#Cc2cnc3c(c2)C(=O)N([C@@H](C)CO)C[C@@H](C)[C@@H](CN(C)C(=O)C2CCOCC2)O3)c1`: the growth inhibition call was “inactive”.

For the compound `Cc1cccc2c1OCC[C@@H](N)C2=O`, the growth inhibition call was “inactive”.

Take `COc1ccc(NC(=O)N(C)C[C@@H]2OCCCC[C@@H](C)Oc3ccc(NC(=O)NC(C)C)cc3C(=O)N([C@H](C)CO)C[C@@H]2C)cc1`: the growth inhibition call is “inactive”.

For `O=c1c(O)nnc2n1CCN2c1ccccc1`, the growth inhibition call is “inactive”.

With `CO[C@H]1/C=C\O[C@@]2(C)Oc3c(C)c(O)c4c(O)c(c(/C=N/N=C/N5CCCCC5)c(O)c4c3C2=O)NC(=O)/C(C)=C\C=C/[C@H](C)[C@H](O)[C@@H](C)[C@@H](O)[C@@H](C)[C@H](OC(C)=O)[C@@H]1C`, the growth inhibition call is “active”.

Take `Cc1cccc(OC[C@@H](O)CN)c1`: the growth inhibition call was “inactive”.
